Hits are enriched below; roughly 3.3% of the tested compounds scored in any of these assays.
AmpC detergent: inhibitors of E. coli AmpC beta-lactamase with detergent. P00811. Potency, µM (doses to about 114 µM), most hits filed as inhibitors. AmpC hydrolysis of nitrocefin, absorbance 480 nm, 0.01% Triton. 370,000 compounds, 0.041% hits; note: nearly all actives have a fitted effect of over 25% in size
Target sequence (P00811 whole entry, looked up): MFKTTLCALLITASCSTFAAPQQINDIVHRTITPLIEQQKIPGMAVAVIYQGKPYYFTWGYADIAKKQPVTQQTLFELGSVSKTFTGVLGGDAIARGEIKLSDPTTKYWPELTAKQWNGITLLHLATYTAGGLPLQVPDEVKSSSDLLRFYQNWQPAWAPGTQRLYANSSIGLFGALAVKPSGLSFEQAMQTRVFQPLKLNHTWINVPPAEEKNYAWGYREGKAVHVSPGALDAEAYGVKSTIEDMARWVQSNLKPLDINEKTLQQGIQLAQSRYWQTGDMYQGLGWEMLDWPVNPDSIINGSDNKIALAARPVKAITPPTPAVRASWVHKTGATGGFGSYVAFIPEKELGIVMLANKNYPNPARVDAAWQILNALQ
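AmpC (5.3 nM in the dispensed reagent) in 20 mM phosphate pH 7.0 with 0.01% (detergent screen) or 0.0001% Triton X-100 was preincubated with compounds for 15 min at room temperature. Nitrocefin was then added from an 800 uM solution, and hydrolysis was followed at 480 nm.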
Sm TGR inh: inhibitors of Schistosoma mansoni thioredoxin glutathione reductase. purified TGR, DTNB reduction, TNB absorbance 405 nm. Potency, µM (series often up to 114 µM), most hits filed as inhibitors. 360,000 compounds, 3% hits. AID 485364; note: nearly all actives have a fitted effect of over 60% in size
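TGR 20 nM + NADPH 100 uM (dispensed conc.), cpd preinc 15 min RT; start with NADPH (500 uM addition) then DTNB (15 mM addition). Kinetic TNB absorbance, 405 nm filter. Four-parameter Hill fit across titration.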
AmpC no deterg: AmpC beta-lactamase inhibition without detergent; P00811; Potency, µM (series often up to 57.1 µM), usual class: inhibitors; 330,000 compounds, 0.52% hits; AID 485341; AmpC nitrocefin hydrolysis, absorbance 480 nm, 0.0001% Triton; note: nearly all actives have a fitted effect of over 20% in size
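20 mM phosphate pH 7.0 + 0.01% (detergent screen) or 0.0001% Triton X-100; 5.3 nM AmpC reagent; cpd preinc 15 min RT; nitrocefin (800 uM stock) to start; A480 q20 s × 4 min; Activity was normalised to no-enzyme and no-compound control wells.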
Large screens that a line does not name were inactive. Calls come from the whole dose curve; as a rule, active = well fitted curve in the direction sought with a large enough effect; inconclusive = small, poorly fitted or top-dose-only effect, or another doubt; inactive = no such curve, though single readings can be large; an effect the other way counts as inactive or inconclusive.

Cc1cccc(C)c1NC(=O)CSc1nccn1C	none (no result: AmpC no deterg)
Cc1cccc(NC(=O)CCC(=O)OCC(=O)c2ccc(Oc3ccc([N+](=O)[O-])cc3)cc2)c1	AmpC detergent inconclusive, Sm TGR inh 40µM
CCOc1ccc(CCNC(=O)c2c(C)oc3ncnc(N4CCOCC4)c23)cc1	none (no result: AmpC no deterg)
O=C(/C=C/c1ccco1)N(Cc1cccc(F)c1)C1CCS(=O)(=O)C1 (configuration not stated)	Sm TGR inh 10µM
COc1ccc(C2=CC(c3sccc3C)n3nnnc3N2)cc1 (configuration not stated)	Sm TGR inh 35.5µM
CCCCC(=O)NC(N1CCCCC1)C(Cl)(Cl)Cl (configuration not stated)	Sm TGR inh 11µM
O=C(/C=C/c1ccc([N+](=O)[O-])s1)N1CCN(c2ccccc2)CC1	none
CCOc1ccc(C(=O)C(C)OC(=O)Cn2cnc3c2c(=O)n(C)c(=O)n3C)cc1 (configuration not stated)	AmpC detergent inconclusive, AmpC no deterg inconclusive
COc1cc(C2C(C#N)=C(N)Oc3cc(C)n(Cc4ccccn4)c(=O)c32)cc2c1OCO2 (configuration not stated)	none
C#CCNC(=O)C1=C[C@@H](c2ccc3c(c2)OCO3)[C@H](CCCO)[C@@H](OCC)O1	Sm TGR inh 44.7µM
Cc1ccc(/C=C2\Oc3c(ccc(O)c3CN3CCN(C)CC3)C2=O)cc1	none
O=S(=O)(c1cnc(Cl)c(Cl)c1)N1CCN(c2ncccn2)CC1	none
N=C1/C(=C\c2coc3ccc(O)cc3c2=O)C(=O)N=C2SC=CN12	Sm TGR inh 28µM
COCCCNCC(O)COc1ccccc1F (configuration not stated)	none
CC1CCN(C(=O)Cn2cnc3c2c(=O)n(C)c(=O)n3C)c2ccccc2S1 (configuration not stated)	none
CC1(C(=O)NNC(=S)NCc2ccco2)CC1(Cl)Cl (configuration not stated)	none
Cc1nn(CC(=O)N(C)C2(C#N)CCCCC2)c(C)c1[N+](=O)[O-]	none
COCCCNC(=O)c1c(N)n(Cc2ccco2)c2nc3ccccc3nc12	Sm TGR inh 3.98µM
CC(C)[C@H](CN(N=O)[C@@H](Cc1ccccc1)CN(C)N=O)N(CCc1ccccc1)N=O	none
CN(C)c1ccc(NC(=O)CCSc2nc(-c3ccco3)cc(C(F)(F)F)n2)cc1	none (no result: AmpC no deterg)
Cn1c(=O)n(C)c2cc(CNCc3ccccc3Cl)ccc21	none (no result: AmpC no deterg)
O=C1/C(=C/C=C/c2ccccc2)Oc2c1ccc(O)c2CN1CCN(CCO)CC1	Sm TGR inh 40µM
O=C(O)c1cc(-c2cc3ccccc3o2)nn1-c1ccccc1	none
S=C(NCc1ccco1)Nc1ccccc1	Sm TGR inh inconclusive
CC(C)(C)c1ccc(NC(=O)COC(=O)c2ccc(CN3CCCC3=O)cc2)cc1	none
Cc1ccc(C)n1-c1ccc(C(=O)/C=C/N(C)C)cc1	Sm TGR inh 32µM
CCOC(=O)c1cccc(NC(=O)CSc2nnc(C)n2CC2CCCO2)c1 (configuration not stated)	none
COc1cc(SC)ccc1C(=O)Nc1ncc(Cl)cc1Cl	none
CC1CN(C(=O)c2ccc(COc3ccc4ccccc4c3)o2)CC(C)O1 (configuration not stated)	Sm TGR inh 32µM
CN(C)c1ccc(CN(C(=O)C2COc3ccccc3O2)C2CCS(=O)(=O)C2)cc1 (configuration not stated)	Sm TGR inh 20µM
CCOC(=O)C1=C(C)N(c2ccc(OC)cc2)C(=O)/C1=C\c1cccs1	none
CCOc1ccc2nc(SC3CC(=O)N(c4cccc(OC)c4)C3=O)sc2c1 (configuration not stated)	Sm TGR inh inconclusive, AmpC no deterg 8.9µM
Cc1cc(S(=O)(=O)Nc2c(C)nn(C)c2C)c(Cl)cc1Cl	none
COc1ccc(C2C(C#N)=C(N)Oc3cc(C)n(Cc4ccco4)c(=O)c32)cc1 (configuration not stated)	Sm TGR inh 32µM
Cc1ccccc1NC(=O)c1nc(S(C)(=O)=O)ncc1N(Cc1ccco1)Cc1sccc1C	none (no result: AmpC no deterg)
COc1ccc2cc(CN(Cc3cccs3)Cc3nnnn3Cc3ccccc3)c(=O)[nH]c2c1	AmpC detergent inconclusive
CCc1ccc(NC(=O)CCn2nc(-c3ccccc3OC)c3c(C)cc(C)nc32)cc1	none (no result: AmpC no deterg)
CC(C)COc1ccc(C(=O)OCCN2CCCCC2)cc1	none
FC(F)(F)c1cc(-c2ccco2)nc(NCc2ccco2)n1	Sm TGR inh inconclusive
COc1ccc(CN2C(=NC(=O)CCc3ccccc3)SC3CS(=O)(=O)CC32)cc1 (configuration not stated)	none
O=C(Cc1ccc(Cl)cc1)OCC(=O)N1CCCCCC1	none (no result: AmpC detergent, Sm TGR inh)
Cc1ccc(C(=O)NC(=O)CSc2nnc(C)s2)cc1	none
N#Cc1c(-c2ccco2)cc(-c2ccccn2)nc1N	Sm TGR inh 10µM
CC(C)CNC(=O)c1c(N)n(Cc2ccco2)c2nc3ccccc3nc12	Sm TGR inh 31.6µM
COc1cc(CN2CCc3ccccc3C2)ccc1O	Sm TGR inh 20µM
Cc1csc(SCC(=O)Nc2ccc3[nH]c(=O)[nH]c3c2)n1	none (no result: AmpC detergent, Sm TGR inh)
COc1ccc(-c2c(C#N)c(SCC(=O)Nc3ccc(Br)cc3)nc(C)c2C(=O)Nc2ccccc2)cc1	none (no result: AmpC no deterg)
CCOC(=O)C1(CCCc2ccccc2)CCN(C(=O)C(C)n2cncn2)CC1 (configuration not stated)	none
COc1ccc(NC(=O)NCCCCc2ccccc2)c(OC)c1	none
Cn1c(=O)c2c(-c3ccccc3)n(CCCN3CCOCC3)cc2n(C)c1=O	AmpC detergent inconclusive
Nc1ccc(Nc2ccccc2)c(Cl)c1	Sm TGR inh 11µM
CC(NC(=O)/C=C/c1ccco1)c1nc2ccccc2n1Cc1cccc(Cl)c1 (configuration not stated)	Sm TGR inh 14µM
COc1ccc(-c2nc(CSCC(=O)NCc3ccco3)c(C)o2)cc1	Sm TGR inh 45µM
CCOC(=O)C(=CNc1cc(C)nn1-c1ccc(Cl)cc1)C(=O)OCC	none
CC1CCc2c(sc3nnn(CC(=O)Nc4ccccc4Cl)c(=O)c23)C1 (configuration not stated)	none (no result: AmpC no deterg)
Cc1nn(-c2cccc(Cl)c2)c2nc(-c3ccco3)cc(C(=O)O)c12	Sm TGR inh 16µM
CN1C(=O)/C(=C/c2cc(C(C)(C)C)c(O)c(C(C)(C)C)c2)NC1=S	Sm TGR inh 1µM
O=S1(=O)C=C(Sc2nnc(-c3ccccc3)o2)c2ccccc21	AmpC detergent inconclusive, Sm TGR inh 0.5µM
O=C(NCCc1ccc(F)cc1)C1CCCCC1	none
S=C(NCc1ccco1)Nc1ccc(Cl)cc1	Sm TGR inh inconclusive
CC(Oc1ccccc1Cl)C(=O)N(Cc1cccs1)C1CCS(=O)(=O)C1 (configuration not stated)	AmpC detergent inconclusive
